Pf growth 48h: P. falciparum growth inhibition at 48 hours (one generation); Potency, µM (doses to about 28.7 µM), usual class: inhibitors; P. falciparum luciferase growth in erythrocytes, 48 h; actives 5.9% (n = 310,000); AID 504832
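Luciferase-expressing P. falciparum in infected erythrocytes (2% hematocrit, 0.1% parasitemia final) in RPMI 1640/0.5% Albumax were exposed to compound for 48 hours at 37 C, 5% CO2; growth read as luminescence.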
AMA1 RON2 block: disrupts binding of P. falciparum AMA1 to RON2 | AlphaScreen AMA1-biotinylated RON2 peptide binding | Potency, µM (series often up to 58.2 µM), hits mostly inhibitors | actives 0.2% (n = 360,000); note: nearly all actives have a fitted effect of over 45% in size
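AMA1 (3D7) with his tag at 25 nM final met compounds first, then biotinylated RON2 peptide at 25 nM; detection used donor plus acceptor beads, 10 µg/mL apiece, read by AlphaScreen after 30 min at room temperature.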
Shiga toxin inh: Shiga toxin inhibition | inhibition, % at 38.7 µM | actives 9.2% (n = 290,000) | Vero cells, Shiga toxin protein synthesis inhibition reporter; in the data active = inhibition mostly above about 28%, no sharp cut-off; inactive = mostly below about 43%
CHX counter: counter-screen for Shiga toxin inhibitors: cycloheximide protein synthesis inhibition. cell reporter, cycloheximide protein synthesis inhibition counterscreen. max response, %. actives 12% (n = 300,000); in the data active = max response mostly above about 13%, no sharp cut-off; inactive = mostly below about 14%; note: read at 38.3 µM for the half of the compounds with a filed dose
Pf growth 96h: P. falciparum growth inhibition at 96 hours. P. falciparum luciferase reporter growth, 96 h. Potency, µM (top dose mostly 28.7 µM), actives largely listed as inhibitors. actives 6.9% (n = 320,000)
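Luminescence readout: decreased luciferase signal marks inhibited growth of reporter-expressing P. falciparum in infected red cells (2% hematocrit, 0.05% parasitemia final), exposed to compound two generations (96 h, 37 C, 5% CO2).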
SARS PLpro yeast: blocks SARS-CoV papain-like protease in a yeast assay; S. cerevisiae expressing SARS-CoV PLpro, growth rescue; actives 0.19% (n = 330,000); AID 485353; Potency, µM (titrated, usually from 32.9 µM), hits mostly activators; calls by dose curve; note: nearly all actives have a fitted effect of over 55% in size
Large screens that a line does not name were inactive. This is a sample that favours compounds with a hit; in the whole collection about 19% have one here. Unless noted, calls come from the whole dose curve; as a rule, active = well fitted curve in the direction sought with a large enough effect; inconclusive = small, poorly fitted or top-dose-only effect, or another doubt; inactive = no such curve, though single readings can be large; an effect the other way counts as inactive or inconclusive.

COCCNC(=O)C1(C)CCN(C(=O)c2ccc(OC)c(F)c2)C1 (stereo not drawn)	none (no result: Pf growth 48h, Shiga toxin inh, CHX counter, Pf growth 96h, SARS PLpro yeast)
Cc1c(Br)c(C(=O)NNC(=O)c2ccc(C(C)(C)C)cc2)nn1C	CHX counter 27.0
COc1ccc(-c2cc3cccc(OC)c3oc2=O)cc1	Shiga toxin inh 64, CHX counter 28, Pf growth 96h inconclusive
CCN(CC)c1ccc(/C=N/n2c(C)cc(C)cc2=O)cc1	Pf growth 48h 7.4µM
CCC(C)[C@H]1CN=C(N)N1CCCc1cc(OC)c(OC)c(OC)c1 (stereo partly drawn)	Pf growth 48h 10.4µM, Pf growth 96h 13.1µM
COc1ccc(OC)c(C2=Nn3c(nnc3-c3cccc(OC(C)C)c3)SC2)c1	Pf growth 48h 8.3µM, Pf growth 96h inconclusive
O=C(N/N=C/c1ccc[nH]1)c1ccccc1OCc1ccc(F)cc1	none
COc1cc(C(=O)NNC(=O)c2n[nH]c3ccccc23)cc(OC)c1OC	Pf growth 96h inconclusive (no result: Shiga toxin inh, CHX counter)
Cc1cccc2c1N(CCCOc1ccccc1)C(=O)C2=O	none
CCN(CC(=O)Nc1c(F)cccc1F)C(=O)Cn1c(=O)cnc2ccccc21	none (no result: Shiga toxin inh, CHX counter)
CC(C)CC(c1nnnn1C1CCCC1)N1CCN(C(=O)c2ccco2)CC1 (stereo not drawn)	Pf growth 96h 9.28µM
CCOC(=O)c1c(NC(=O)c2ccn(CC)n2)sc2c1CCC2	Pf growth 96h inconclusive
COc1ccc(NC(=O)CN(c2ccc(C)cc2)S(=O)(=O)c2c(C)nn(C)c2C)cc1	Pf growth 48h inconclusive
O=C(Nc1ccc(NC(=O)C2CCCCC2)cn1)c1ccco1	CHX counter 39.3
CC(C)C(=O)Nc1nnc(-c2ccco2)s1	Shiga toxin inh 95, CHX counter 29
Cn1nc(C2CC2)cc1NC(=O)C1(C)CCN1C(=O)CCc1ccccc1 (stereo not drawn)	none (no result: Pf growth 48h, Shiga toxin inh, CHX counter, Pf growth 96h, SARS PLpro yeast)
COc1cc2c(cc1C=O)OC(C)C2 (stereo not drawn)	none
COc1cccc(CNS(=O)(=O)c2ccc3c(c2)C(C)(C)C(=O)N3C)c1	none
COc1ccc(CC(=O)O)cc1O	none
Cc1ccc(OCCCOc2cccc3cccnc23)cc1C	Pf growth 48h inconclusive, CHX counter 17.1
CCCN(CCC)CCNC(=O)C(NS(=O)(=O)c1ccc2c(c1)CCC(=O)N2)c1ccccc1 (stereo not drawn)	none
OCCC1CN(Cc2c(F)cccc2Cl)CCN1C1CCCC1 (stereo not drawn)	Pf growth 96h 13µM
Cc1cccc(N(C(=O)c2snc(C(N)=O)c2N)C(C(=O)NCC2CCCO2)c2ccc3ncccc3c2)c1 (stereo not drawn)	Pf growth 48h inconclusive
Cc1cc(C=C2C(=O)c3ccccc3C2=O)c(C)n1-c1ccccc1	Shiga toxin inh 118, CHX counter 51
c1ccc(Nc2nc(-c3cccs3)cs2)nc1	Shiga toxin inh 88, CHX counter 33, Pf growth 96h inconclusive
CC(C)(C)NC(=O)Nc1ccc(F)c(Cl)c1	none
CN1CCN(S(=O)(=O)c2ccc(NC(=O)c3ccccc3Cl)cc2)CC1	none
Cc1ccc(C(=O)NC(=S)Nc2cccc3c(C)cc(C)nc23)cc1	Pf growth 48h inconclusive, Pf growth 96h 12µM
Cc1c(Cl)cccc1NC(=S)N1CCC(N(C)CC2CCCO2)CC1 (stereo not drawn)	Pf growth 96h 6.57µM
c1ccc2oc(C3=NNC(=NC4CC4)SC3)cc2c1	CHX counter 41.0, Pf growth 96h inconclusive
O=C(NNc1nc2ccccc2s1)Nc1ccc(Cl)c(Cl)c1	Shiga toxin inh 60, CHX counter 40
Cc1cc(C)c(C)c(OCC(=O)O/N=C(\N)c2ccccn2)c1	Pf growth 96h inconclusive (no result: Pf growth 48h)
C=C(C)C1(O)OC(=O)C=C1OC (stereo not drawn)	Pf growth 48h inconclusive, CHX counter 8.5, Pf growth 96h inconclusive
CCN1CC(CNC(=O)c2ccc3nc(Cc4cccc(Cl)c4)oc3c2)CC1=O (stereo not drawn)	SARS PLpro yeast inconclusive
Cc1ccc(OCC(=O)N(Cc2ccccc2)c2ccccn2)cc1	CHX counter 32
O=C(N/N=C/c1ccsc1)c1cc(-c2cccs2)nc2ccccc12	none
